Experimental data reported in the supplement of paper PMC11417369.
± gives the standard deviation of the averaged measurements. Whole data set: some 25,000 sequences, median “ln(normalized median fluorescence intensity)” near 8.6, cut for the highest 2% near 10. The sample as a whole holds a higher share of the highest values than the screen did.

The sequences below were run on PfAP2-EXP AP2 domain (GST-tagged) (assay: gcPBM binding intensity (ln(normalized median fluorescence intensity)); higher = stronger DNA binding).
How it was run: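 In this array assay, P. falciparum DNA-binding domains with a GST tag, expressed in E. coli, were applied for 1 h to primer-extended double-stranded 36-bp intergenic genomic probes and negative controls on an Agilent 4 × 180k array. Bound protein was visualised with Alexa488 anti-GST antibody at 488 nm. Binding intensity is the highest Masliner-normalised natural-log median intensity across replicate spots of either probe orientation.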

| Sequence | gcPBM binding intensity (ln) |
| --- | --- |
| TAAATATATATAACATGTACATAAAATATATATATA [XGTACX_site4431] | 9.53 ± 0.13 |
| TTTTTTTTTTACTTCACACATATACATTTATATTTA [CACACA_site4385] | 8.7 ± 0.44 |
| AAACATAAGAAACACACACACATATATATATATATA [CACACA_site3642] | 10.1 ± 0.35 |
| AGAATAATACAAAAATGTACATTAATAAAAAGATAG [XGTACX_site780] | 8.99 ± 0.42 |
| AAAAAAAAAAAAAAAACACACATACACCCCCACCCA [CACACA_site9117] | 10.4 ± 0.3 |
| AAAATTATATTTTATAGAAATTTAAATAAATATATA [GTGCAC_negctrl_site199] | 8.01 ± 0.38 |
| ATAATATAAATACAAACACACAATTGCGTCCACATT [CACACA_site5039] | 8.82 ± 0.38 |
| CATATACACGAACACACACACATATAAATAAATATA [CACACA_site6379] | 8.73 ± 0.46 |
| GTGCATATGTAGATATGTACATATTTATTTATTATT [XGTACX_site7343] | 8.38 ± 0.16 |
| GTTTTTATCATATCATGTACGTATTTTATTTTTTTT [XGTACX_site8643] | 9.03 ± 0.32 |
| TACTGATCCACATTTATACACACCTCGGTTTGTAGA [CACACA_site417] | 8.56 ± 0.4 |
| ATTTTGTTATGAAACACACACATATATATATATATA [CACACA_site3650] | 10.2 ± 0.18 |
| AAAGTAAAAGAAAGCACACACACATGGATTTATGTA [CACACA_site5997] | 8.53 ± 0.49 |
| AAAAAAAAAAGAAAAAGTACATACATACATATATAT [XGTACX_site6405] | 8.46 ± 0.36 |
| TTTTGGTTAATTCCCCCCATTACATTATGTCATGTC [CACACA_negctrl_site229] | 10.185 ± 0.007 |
| TATAAAATAAAAGTAAATATATATATATATATATAT [TGCATGCA_negctrl_site208] | 10.1 ± 0.3 |
| AAAAAATATATATGCACACACAAAAAAACAAATTAA [CACACA_site1278] | 8.78 ± 0.38 |
| TATAAAATACTGTATCGATGGGGGAGGGCGCAGGGG [TGCATGCA_negctrl_site250] | 10.3 ± 0.11 |
| ATATATATATATATATGTACATATTATTATTTTGAT [XGTACX_site4752] | 10.1 ± 0.38 |

| Sequence | gcPBM binding intensity (ln) |
| --- | --- |
| TCTTTCTATTTATAATGTACTCAAAATTATTCTATA [XGTACX_site4867] | 8.6 ± 0.36 |
| TATAAAATTTTTAAAAGTACATATTTTACATAATAC [XGTACX_site2193] | 8.38 ± 0.26 |
| TATATATATATATATTGTACATATTAATATTAGAAA [XGTACX_site8923] | 10.1 ± 0.39 |
| CTTAAGTAAAATTAAAGTACATGGACAAAAAATATA [XGTACX_site7900] | 8.87 ± 0.28 |
| AATCGATAACAATGTAGTACCAGAAAAATAAATATT [XGTACX_site8501] | 8.99 ± 0.3 |
| TATTCCTTCTACAATTAAATAATTATAATAAATATA [GTGCAC_negctrl_site26] | 8.46 ± 0.46 |
| TATATGGAGAGATATGCACACTGTATGAATGCCCCC [CACACA_site8853] | 10.3 ± 0.33 |
| AAATAAAATACATATAAACACACATATAAACCAACA [CACACA_site8789] | 8.88 ± 0.61 |
| TTAACCACTAAAAGTACACACATATATACCTATATA [CACACA_site6026] | 8.45 ± 0.28 |
| ATAAAAAAAGATGAACGTACATATATTTTAAAAATC [XGTACX_site5950] | 8.7 ± 0.45 |
| TATATATATATATATATACACACTTGTGCAGAATAT [CACACA_site2216] | 10.2 ± 0.41 |
| AAAAAAATAAATAAATGTACATATATAAAACATTGT [XGTACX_site2136] | 8.87 ± 0.33 |
| AAAAAAAAAAAACATACACACACATATATATATATA [CACACA_site8452] | 10 ± 0.54 |
| TAGATACATACACGCACACACATATATAAATAAATA [CACACA_site6157] | 8.69 ± 0.49 |
| AATTGCTCGATATATGCACACAGTTTTGTTATTTTT [CACACA_site8465] | 8.94 ± 0.36 |
| ATATATATAAATATATGTACATAAATATATTTGTAA [XGTACX_site6715] | 8.47 ± 0.42 |
| CACCCCCACAGACACACACACACACCCACATATATA [CACACA_site365] | 9.27 ± 0.39 |
| TTTTTTTTTTTTTTTGCACACAGGGTGTAGGACAAG [CACACA_site2842] | 8.6 |
| TAAATACATAAATACACACACATATATTATATATAT [CACACA_site4310] | 8.62 ± 0.14 |

| Sequence | gcPBM binding intensity (ln) |
| --- | --- |
| AATATGTATCCATACACACATACATTTTATTTGCAA [CACACA_site874] | 8.65 ± 0.45 |
| TCGTGTTTTAAAAAAATGAAGAAAAGTAAAAAAAAA [XGTACX_negctrl_site23] | 8.46 ± 0.67 |
| GTTTTCTAGTGGGGGTGTACATATTTATATTTAATA [XGTACX_site8378] | 10.9 ± 0.34 |
| TGCTTTTATTTCTTCACACATATGTAAAAAAAAGAA [CACACA_site5906] | 8.76 ± 0.42 |
| ATATATATATATTGTACACACATTTATGCATATATA [CACACA_site5738] | 9.97 ± 0.3 |
| TATAATAAATCGAACTGTACATATATATATATATAT [XGTACX_site7097] | 10.2 ± 0.33 |
| TTTTTATTTATATATATATATATATATTATATATAA [CACACA_negctrl_site1654] | 8.34 ± 0.36 |
| GTAATTTTTTTCTATACACACATATATATAATATAT [CACACA_site2655] | 8.74 ± 0.32 |
| TATATATATAGACACACACACACATATATATATATA [CACACA_site9366] | 10.1 ± 0.42 |
| TACATATACATATACACACACACACCCAAATAAATA [CACACA_site1344] | 8.86 ± 0.51 |
| TCTATTAATGAATATACACACATTATATATATATAT [CACACA_site5410] | 10 ± 0.49 |
| AATATGTTATAAATATGTTATAAATAATAAATAAAT [GTGCAC_negctrl_site135] | 8.45 ± 0.47 |
| GAACATACTCAAATAGCACACACATAAATAAAAATG [CACACA_site9283] | 8.89 ± 0.56 |
| TACGTTCTGATATATACACACCTGGTATTAATTATG [CACACA_site7113] | 8.93 ± 0.46 |
| ATATGTTTTTTTTTTTTTTTTTAATTTGTCATAAAT [CACACA_negctrl_site1208] | 8.35 ± 0.49 |
| TTCTTAATATTGCATGCACACTATATAATAATTGAA [CACACA_site4720] | 10.41 ± 0.057 |
| ATGAATATAATAAAGAAACACACGTATACATAATGA [CACACA_site1355] | 8.8 ± 0.54 |
| GTATTTTTAAATGACACACACATATATATATATATA [CACACA_site1662] | 10.2 ± 0.5 |
